Laboratory results reported in the supplement of paper PMC11732987, “Enantioselective OTUD7B fragment discovery through chemoproteomics screening and high-throughput optimisation” (Communications Chemistry, 2025).

Tests used:
Experiment in all cases: log2 ratio of Biotin-Ahx-Ub-VS probe labelling (fragment/DMSO); higher = less target engagement (more negative = stronger competition), active = hit call of the paper (q ≤ 0.05, log2 ratio ≤ -1)
Details in all cases: compound concentration: 200 uM; treatment time: 3 h
USP34 = USP34 (UniProt Q70CQ2)
Summary of the method: (§1)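 HEK293T lysate, 495 µg per sample in Tris/CHAPS/IGEPAL buffer with protease inhibitors, was treated in triplicate with fragment at 200 µM or vehicle for 3 h and then with Biotin-Ahx-Ub-VS at 0.5 µM final for 1 h. Labelled DUBs were NeutrAvidin-enriched, digested with LysC and trypsin, and run by diaPASEF LC-MS/MS. Spectronaut label-free quantities were global-median-normalised, and values are average log2 fragment/vehicle ratios by unpaired t-test on proteins with ≥2 unique peptides.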

USP36 = target: T1, USP36 (UniProt Q9P275)
T1 sequence (whole entry): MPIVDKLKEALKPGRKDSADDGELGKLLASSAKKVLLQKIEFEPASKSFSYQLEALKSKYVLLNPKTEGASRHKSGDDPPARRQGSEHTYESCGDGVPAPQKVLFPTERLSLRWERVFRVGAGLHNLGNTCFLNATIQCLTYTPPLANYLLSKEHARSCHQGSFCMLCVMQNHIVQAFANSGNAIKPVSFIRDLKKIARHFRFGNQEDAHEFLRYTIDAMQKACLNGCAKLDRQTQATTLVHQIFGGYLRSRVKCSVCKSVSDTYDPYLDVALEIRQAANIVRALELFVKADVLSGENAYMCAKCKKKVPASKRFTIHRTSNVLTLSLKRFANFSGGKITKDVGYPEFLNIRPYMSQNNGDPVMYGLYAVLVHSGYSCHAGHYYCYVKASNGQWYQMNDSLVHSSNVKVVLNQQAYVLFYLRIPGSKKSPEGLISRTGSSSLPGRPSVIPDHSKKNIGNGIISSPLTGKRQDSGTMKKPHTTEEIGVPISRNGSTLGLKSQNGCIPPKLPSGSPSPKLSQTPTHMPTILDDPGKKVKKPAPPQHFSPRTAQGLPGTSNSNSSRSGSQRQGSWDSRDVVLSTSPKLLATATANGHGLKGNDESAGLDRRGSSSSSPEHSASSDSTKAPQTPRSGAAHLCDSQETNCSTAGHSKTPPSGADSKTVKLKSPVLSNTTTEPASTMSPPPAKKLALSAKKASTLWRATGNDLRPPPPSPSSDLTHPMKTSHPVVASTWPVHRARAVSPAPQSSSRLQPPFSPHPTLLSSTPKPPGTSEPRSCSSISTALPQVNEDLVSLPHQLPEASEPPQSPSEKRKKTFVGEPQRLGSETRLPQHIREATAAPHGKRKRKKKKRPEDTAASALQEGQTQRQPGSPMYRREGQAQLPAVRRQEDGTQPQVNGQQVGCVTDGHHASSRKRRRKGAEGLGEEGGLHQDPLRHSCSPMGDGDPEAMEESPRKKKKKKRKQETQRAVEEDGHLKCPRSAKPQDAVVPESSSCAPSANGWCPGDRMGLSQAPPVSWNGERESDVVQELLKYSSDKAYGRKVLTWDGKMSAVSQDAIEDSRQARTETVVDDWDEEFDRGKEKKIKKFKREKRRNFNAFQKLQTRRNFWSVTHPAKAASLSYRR
Summary of the method: as §1

USP38 = target: T2, USP38 (UniProt Q8NB14)
T2 sequence (whole entry): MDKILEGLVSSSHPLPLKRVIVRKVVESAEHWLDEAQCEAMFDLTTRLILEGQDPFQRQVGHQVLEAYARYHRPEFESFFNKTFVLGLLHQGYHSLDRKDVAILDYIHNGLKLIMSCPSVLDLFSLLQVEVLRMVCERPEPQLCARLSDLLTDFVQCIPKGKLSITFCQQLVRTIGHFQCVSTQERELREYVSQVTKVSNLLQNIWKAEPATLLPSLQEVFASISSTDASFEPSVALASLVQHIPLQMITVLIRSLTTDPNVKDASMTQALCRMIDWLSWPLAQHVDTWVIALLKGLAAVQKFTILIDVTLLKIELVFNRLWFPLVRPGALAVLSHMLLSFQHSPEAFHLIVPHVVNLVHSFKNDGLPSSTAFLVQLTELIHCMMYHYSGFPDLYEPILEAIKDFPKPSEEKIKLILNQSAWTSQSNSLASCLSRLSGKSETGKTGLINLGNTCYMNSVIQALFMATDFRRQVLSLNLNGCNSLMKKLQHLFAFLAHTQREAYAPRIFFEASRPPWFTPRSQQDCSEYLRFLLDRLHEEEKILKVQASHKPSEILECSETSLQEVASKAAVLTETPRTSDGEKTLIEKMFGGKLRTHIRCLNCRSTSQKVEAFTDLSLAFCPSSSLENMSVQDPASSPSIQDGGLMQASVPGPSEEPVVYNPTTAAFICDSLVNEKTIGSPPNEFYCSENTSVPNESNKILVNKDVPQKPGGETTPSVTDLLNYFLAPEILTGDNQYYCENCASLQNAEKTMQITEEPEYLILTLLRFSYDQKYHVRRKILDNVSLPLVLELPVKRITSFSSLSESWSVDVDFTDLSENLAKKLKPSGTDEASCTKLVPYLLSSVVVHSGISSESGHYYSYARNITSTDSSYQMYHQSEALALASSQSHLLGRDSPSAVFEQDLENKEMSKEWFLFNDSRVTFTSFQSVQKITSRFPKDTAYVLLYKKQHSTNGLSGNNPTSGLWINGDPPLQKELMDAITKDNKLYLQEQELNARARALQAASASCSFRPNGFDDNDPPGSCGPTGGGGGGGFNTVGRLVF
Summary of the method: as §1

USP39 = target: T3, USP39 (UniProt Q53GS9)
T3 sequence (whole entry): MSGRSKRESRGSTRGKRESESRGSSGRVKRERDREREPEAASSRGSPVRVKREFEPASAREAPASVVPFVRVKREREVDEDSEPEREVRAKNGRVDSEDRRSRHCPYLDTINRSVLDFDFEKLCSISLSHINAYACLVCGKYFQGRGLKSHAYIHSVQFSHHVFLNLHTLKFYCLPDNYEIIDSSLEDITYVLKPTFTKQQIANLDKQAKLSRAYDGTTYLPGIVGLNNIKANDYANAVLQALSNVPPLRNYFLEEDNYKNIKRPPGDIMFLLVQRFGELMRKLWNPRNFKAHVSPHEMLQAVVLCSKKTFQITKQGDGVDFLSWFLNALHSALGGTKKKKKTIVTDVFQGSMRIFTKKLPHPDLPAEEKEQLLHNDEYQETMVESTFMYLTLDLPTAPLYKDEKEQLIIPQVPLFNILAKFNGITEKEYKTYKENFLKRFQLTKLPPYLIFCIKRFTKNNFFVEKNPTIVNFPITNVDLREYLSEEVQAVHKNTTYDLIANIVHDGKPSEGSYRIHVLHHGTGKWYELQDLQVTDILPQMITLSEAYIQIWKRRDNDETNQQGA
Summary of the method: as §1

USP4 = target: T4, USP4 (UniProt Q13107)
T4 sequence (whole entry): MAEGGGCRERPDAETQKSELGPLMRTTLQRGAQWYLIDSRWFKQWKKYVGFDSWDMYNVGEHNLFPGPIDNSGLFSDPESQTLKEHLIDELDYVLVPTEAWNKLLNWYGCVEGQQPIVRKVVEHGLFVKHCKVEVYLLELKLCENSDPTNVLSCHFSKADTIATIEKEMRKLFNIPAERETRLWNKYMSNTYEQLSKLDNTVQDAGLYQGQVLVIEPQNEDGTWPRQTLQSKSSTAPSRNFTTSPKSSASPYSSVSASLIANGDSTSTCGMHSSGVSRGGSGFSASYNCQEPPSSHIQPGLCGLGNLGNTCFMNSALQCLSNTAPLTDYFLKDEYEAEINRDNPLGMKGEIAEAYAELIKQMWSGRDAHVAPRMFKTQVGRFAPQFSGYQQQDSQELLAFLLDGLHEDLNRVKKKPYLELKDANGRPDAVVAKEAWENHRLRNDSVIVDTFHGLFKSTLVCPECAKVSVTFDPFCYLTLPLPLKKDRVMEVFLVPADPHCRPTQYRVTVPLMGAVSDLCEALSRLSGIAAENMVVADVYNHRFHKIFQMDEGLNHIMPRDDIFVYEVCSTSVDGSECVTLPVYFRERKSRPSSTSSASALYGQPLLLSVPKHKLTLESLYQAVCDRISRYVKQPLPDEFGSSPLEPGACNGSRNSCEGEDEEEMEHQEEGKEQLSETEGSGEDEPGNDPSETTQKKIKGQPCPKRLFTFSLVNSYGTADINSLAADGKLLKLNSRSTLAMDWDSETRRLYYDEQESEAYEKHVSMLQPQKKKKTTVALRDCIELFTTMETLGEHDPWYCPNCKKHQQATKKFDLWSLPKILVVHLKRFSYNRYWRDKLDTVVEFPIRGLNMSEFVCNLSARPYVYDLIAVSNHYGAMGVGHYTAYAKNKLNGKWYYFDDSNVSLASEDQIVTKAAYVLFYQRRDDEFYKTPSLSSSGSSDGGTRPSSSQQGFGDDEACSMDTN
Summary of the method: as §1

Measured: log2 ratio of Biotin-Ahx-Ub-VS probe labelling

Sequence of USP34 (Q70CQ2 whole entry, the tested form may be a part): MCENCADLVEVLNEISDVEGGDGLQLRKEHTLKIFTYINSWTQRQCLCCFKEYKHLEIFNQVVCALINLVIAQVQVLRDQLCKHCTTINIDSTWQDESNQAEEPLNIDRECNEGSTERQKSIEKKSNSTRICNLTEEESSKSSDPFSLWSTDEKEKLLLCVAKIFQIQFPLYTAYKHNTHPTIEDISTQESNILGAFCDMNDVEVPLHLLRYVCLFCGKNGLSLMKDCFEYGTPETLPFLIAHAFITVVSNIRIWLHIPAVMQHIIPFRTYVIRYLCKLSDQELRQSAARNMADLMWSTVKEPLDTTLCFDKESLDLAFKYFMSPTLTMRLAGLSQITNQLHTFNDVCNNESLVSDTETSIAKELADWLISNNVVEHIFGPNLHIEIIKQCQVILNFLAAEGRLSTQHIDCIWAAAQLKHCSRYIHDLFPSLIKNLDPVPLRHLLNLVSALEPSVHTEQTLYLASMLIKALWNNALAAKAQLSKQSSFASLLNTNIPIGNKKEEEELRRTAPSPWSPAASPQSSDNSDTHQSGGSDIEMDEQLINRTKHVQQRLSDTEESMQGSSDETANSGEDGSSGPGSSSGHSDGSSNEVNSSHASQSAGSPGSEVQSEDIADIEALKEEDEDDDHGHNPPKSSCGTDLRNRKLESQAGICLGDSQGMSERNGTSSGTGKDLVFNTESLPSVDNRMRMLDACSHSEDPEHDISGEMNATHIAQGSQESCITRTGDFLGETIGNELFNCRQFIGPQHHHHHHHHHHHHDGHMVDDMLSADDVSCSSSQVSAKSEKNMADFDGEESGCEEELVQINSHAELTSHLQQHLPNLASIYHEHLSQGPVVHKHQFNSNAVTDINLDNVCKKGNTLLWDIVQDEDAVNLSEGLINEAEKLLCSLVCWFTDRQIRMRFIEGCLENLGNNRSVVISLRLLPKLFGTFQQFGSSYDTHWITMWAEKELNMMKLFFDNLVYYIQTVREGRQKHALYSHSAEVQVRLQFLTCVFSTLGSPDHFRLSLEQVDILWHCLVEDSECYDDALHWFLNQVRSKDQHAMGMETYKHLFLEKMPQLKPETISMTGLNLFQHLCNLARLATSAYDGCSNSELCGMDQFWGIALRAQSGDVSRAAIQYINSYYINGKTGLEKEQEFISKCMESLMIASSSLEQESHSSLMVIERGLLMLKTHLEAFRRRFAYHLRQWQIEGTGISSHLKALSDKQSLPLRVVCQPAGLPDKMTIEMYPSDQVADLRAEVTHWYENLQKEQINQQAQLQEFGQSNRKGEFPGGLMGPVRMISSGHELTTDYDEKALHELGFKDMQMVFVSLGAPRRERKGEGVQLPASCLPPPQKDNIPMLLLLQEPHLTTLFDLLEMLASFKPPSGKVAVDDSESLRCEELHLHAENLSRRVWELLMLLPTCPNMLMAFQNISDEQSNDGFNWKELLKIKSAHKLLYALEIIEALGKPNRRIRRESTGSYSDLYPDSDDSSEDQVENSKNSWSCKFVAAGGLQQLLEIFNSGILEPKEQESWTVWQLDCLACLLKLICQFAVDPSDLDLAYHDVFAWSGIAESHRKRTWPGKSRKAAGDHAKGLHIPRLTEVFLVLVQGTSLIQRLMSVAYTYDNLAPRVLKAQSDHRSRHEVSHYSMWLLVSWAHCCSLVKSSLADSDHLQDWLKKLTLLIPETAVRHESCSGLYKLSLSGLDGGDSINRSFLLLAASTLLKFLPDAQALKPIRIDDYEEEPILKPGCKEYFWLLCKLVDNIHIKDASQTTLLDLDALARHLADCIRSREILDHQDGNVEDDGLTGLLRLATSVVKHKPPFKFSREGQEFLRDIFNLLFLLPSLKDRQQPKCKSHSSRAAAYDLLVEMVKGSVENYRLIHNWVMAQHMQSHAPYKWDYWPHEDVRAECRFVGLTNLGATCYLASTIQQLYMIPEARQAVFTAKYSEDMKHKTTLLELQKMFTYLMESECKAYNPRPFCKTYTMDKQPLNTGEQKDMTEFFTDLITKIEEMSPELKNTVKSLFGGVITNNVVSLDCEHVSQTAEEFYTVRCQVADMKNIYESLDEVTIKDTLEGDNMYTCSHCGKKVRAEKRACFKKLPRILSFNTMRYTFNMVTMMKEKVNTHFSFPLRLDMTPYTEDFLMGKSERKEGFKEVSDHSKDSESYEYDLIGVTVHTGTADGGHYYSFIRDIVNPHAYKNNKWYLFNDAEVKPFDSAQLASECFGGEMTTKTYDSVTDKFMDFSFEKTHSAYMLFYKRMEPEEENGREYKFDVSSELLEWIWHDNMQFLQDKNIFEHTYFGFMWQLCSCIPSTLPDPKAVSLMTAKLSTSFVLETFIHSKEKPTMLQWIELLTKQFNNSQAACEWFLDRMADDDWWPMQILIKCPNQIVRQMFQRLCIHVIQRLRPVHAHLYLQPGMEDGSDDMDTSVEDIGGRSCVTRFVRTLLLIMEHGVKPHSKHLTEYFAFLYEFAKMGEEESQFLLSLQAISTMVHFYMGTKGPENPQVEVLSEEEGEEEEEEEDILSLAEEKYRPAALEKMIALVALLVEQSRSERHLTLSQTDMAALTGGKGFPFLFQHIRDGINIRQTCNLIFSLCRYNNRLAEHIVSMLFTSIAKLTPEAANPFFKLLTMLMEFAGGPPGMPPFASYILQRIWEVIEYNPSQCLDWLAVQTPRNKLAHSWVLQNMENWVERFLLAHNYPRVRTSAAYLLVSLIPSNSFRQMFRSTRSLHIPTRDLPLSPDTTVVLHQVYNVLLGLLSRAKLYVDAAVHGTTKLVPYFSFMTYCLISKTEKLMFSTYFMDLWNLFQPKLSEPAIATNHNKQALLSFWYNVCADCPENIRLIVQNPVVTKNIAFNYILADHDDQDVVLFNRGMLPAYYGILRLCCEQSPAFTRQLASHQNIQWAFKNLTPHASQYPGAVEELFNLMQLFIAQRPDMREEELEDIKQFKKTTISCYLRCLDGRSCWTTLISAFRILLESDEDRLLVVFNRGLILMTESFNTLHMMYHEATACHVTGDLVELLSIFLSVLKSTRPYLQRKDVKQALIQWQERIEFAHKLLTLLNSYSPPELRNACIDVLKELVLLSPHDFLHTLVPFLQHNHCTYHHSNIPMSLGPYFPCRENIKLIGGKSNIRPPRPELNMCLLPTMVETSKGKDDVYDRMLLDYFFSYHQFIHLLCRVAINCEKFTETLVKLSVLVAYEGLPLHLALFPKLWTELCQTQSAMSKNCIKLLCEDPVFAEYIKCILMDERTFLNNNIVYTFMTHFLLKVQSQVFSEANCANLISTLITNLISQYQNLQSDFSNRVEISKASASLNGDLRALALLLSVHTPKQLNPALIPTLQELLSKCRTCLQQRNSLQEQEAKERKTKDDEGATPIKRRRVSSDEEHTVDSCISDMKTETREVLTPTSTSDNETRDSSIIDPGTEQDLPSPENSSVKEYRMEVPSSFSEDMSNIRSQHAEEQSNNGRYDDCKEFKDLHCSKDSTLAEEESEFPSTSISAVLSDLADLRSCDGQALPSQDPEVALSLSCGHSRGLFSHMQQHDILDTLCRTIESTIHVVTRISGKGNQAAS

O=C(CN1CCN(C(=O)CCl)CC1)Nc1cccc(F)c1
inactive: USP34 -0.112 | USP36 0.0501 | USP38 -0.114 | USP39 -0.288 | USP4 -0.0247
